Reference: the supplement of paper PMC8728848
This excerpt belongs to a sample that is enriched for the strongest signals.

Assays:
Assay in all cases: glycan array binding signal (z-score within array); higher = stronger binding
Details in all cases: glycan notation: IUPAC condensed, linker removed
[1] = molecular target: Fuc(a1-2)Gal(b1-3)GalNAc(a1-3)[Fuc(a1-2)]Gal(b1-4)GlcNAc
Outline: (§1)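 The Consortium for Functional Glycomics database supplied 3228 glycan arrays, of which those lacking an available protein sequence were dropped. The binding signal, a within-array Z-score, was averaged across arrays of the same protein sequence and across linkers. Negative scores can be read as non-binding.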

[2] = molecular target: Fuc(a1-2)Gal(b1-3)GlcNAc(b1-2)Man(a1-3)[Fuc(a1-2)Gal(b1-3)GlcNAc(b1-2)Man(a1-6)]Man(b1-4)GlcNAc(b1-4)GlcNAc
Outline: as §1

[3] = molecular target: Fuc(a1-2)Gal(b1-4)GlcNAc(b1-2)Man(a1-3)[Fuc(a1-2)Gal(b1-4)GlcNAc(b1-2)Man(a1-6)]Man(b1-4)GlcNAc(b1-4)GlcNAc
Outline: as §1

[4] = molecular target: Fuc(a1-2)Gal(b1-4)GlcNAc(b1-3)Gal(b1-4)GlcNAc(b1-3)Gal(b1-4)GlcNAc
Outline: as §1

[5] = molecular target: Fuc(a1-2)Gal6S(b1-3)GlcNAc6S
Outline: as §1

[6] = molecular target: Gal(a1-3)Gal(b1-4)[Fuc(a1-3)]GlcNAc(b1-2)Man(a1-3)[Gal(a1-3)Gal(b1-4)[Fuc(a1-3)]GlcNAc(b1-2)Man(a1-6)]Man(b1-4)GlcNAc(b1-4)GlcNAc
Outline: as §1

[7] = molecular target: Gal(a1-4)Gal(b1-4)Glc
Outline: as §1

[8] = molecular target: Gal(a1-4)Gal(b1-4)GlcNAc(b1-2)Man(a1-3)[Gal(a1-4)Gal(b1-4)GlcNAc(b1-2)Man(a1-6)]Man(b1-4)GlcNAc(b1-4)GlcNAc
Outline: as §1

[9] = molecular target: Gal(b1-3)Gal(b1-4)GlcNAc
Outline: as §1

[10] = molecular target: Gal(b1-3)GalNAc(a1-3)[Fuc(a1-2)]Gal(b1-4)Glc
Outline: as §1

[11] = molecular target: Gal(b1-4)Glc6S
Outline: as §1

[12] = molecular target: Gal(b1-4)GlcNAc(b1-2)Man(a1-3)[Gal(b1-4)GlcNAc(b1-2)Man(a1-6)]Man(b1-4)GlcNAc(b1-4)GlcNAc
Outline: as §1

[13] = molecular target: Gal(b1-4)GlcNAc(b1-2)[Gal(b1-4)GlcNAc(b1-4)]Man(a1-3)[Gal(b1-4)GlcNAc(b1-2)Man(a1-6)]Man(b1-4)GlcNAc(b1-4)GlcNAc
Outline: as §1

[14] = molecular target: Gal(b1-4)GlcNAc(b1-2)[Gal(b1-4)GlcNAc(b1-6)]Man(a1-6)[GlcNAc(b1-4)][Gal(b1-4)GlcNAc(b1-2)[Gal(b1-4)GlcNAc(b1-4)]Man(a1-3)]Man(b1-4)GlcNAc(b1-4)[Fuc(a1-6)]GlcNAc
Outline: as §1

[15] = molecular target: Gal(b1-4)GlcNAc(b1-3)Gal(b1-4)GlcNAc(b1-3)Gal(b1-4)GlcNAc(b1-2)Man(a1-3)[Gal(b1-4)GlcNAc(b1-3)Gal(b1-4)GlcNAc(b1-3)Gal(b1-4)GlcNAc(b1-2)Man(a1-6)]Man(b1-4)GlcNAc(b1-4)[Fuc(a1-6)]GlcNAc
Outline: as §1

[16] = molecular target: Gal(b1-4)GlcNAc(b1-3)Gal(b1-4)GlcNAc(b1-3)Gal(b1-4)GlcNAc(b1-2)[Gal(b1-4)GlcNAc(b1-3)Gal(b1-4)GlcNAc(b1-3)Gal(b1-4)GlcNAc(b1-6)]Man(a1-6)[Gal(b1-4)GlcNAc(b1-3)Gal(b1-4)GlcNAc(b1-3)Gal(b1-4)GlcNAc(b1-2)Man(a1-3)]Man(b1-4)GlcNAc(b1-4)[Fuc(a1-6)]GlcNAc
Outline: as §1

[17] = molecular target: Gal(b1-4)GlcNAc(b1-3)Gal(b1-4)GlcNAc(b1-3)Gal(b1-4)GlcNAc(b1-3)Gal(b1-4)GlcNAc(b1-3)Gal(b1-4)GlcNAc(b1-2)[Gal(b1-4)GlcNAc(b1-3)Gal(b1-4)GlcNAc(b1-3)Gal(b1-4)GlcNAc(b1-3)Gal(b1-4)GlcNAc(b1-3)Gal(b1-4)GlcNAc(b1-6)]Man(a1-6)[Gal(b1-4)GlcNAc(b1-3)Gal(b1-4)GlcNAc(b1-3)Gal(b1-4)GlcNAc(b1-3)Gal(b1-4)GlcNAc(b1-3)Gal(b1-4)GlcNAc(b1-2)Man(a1-3)]Man(b1-4)GlcNAc(b1-4)[Fuc(a1-6)]GlcNAc
Outline: as §1

[18] = molecular target: Gal(b1-4)GlcNAc(b1-3)Gal(b1-4)GlcNAc(b1-6)[Gal(b1-3)]GalNAc
Outline: as §1

[19] = molecular target: Gal(b1-4)GlcNAc(b1-3)Gal(b1-4)[Fuc(a1-3)]GlcNAc(b1-3)Gal(b1-4)[Fuc(a1-3)]GlcNAc
Outline: as §1

[20] = molecular target: Gal(b1-4)GlcNAc(b1-3)GalNAc
Outline: as §1

[21] = molecular target: Gal3S(b1-3)GalNAc
Outline: as §1

[22] = molecular target: Gal3S(b1-3)[Fuc(a1-4)]GlcNAc
Outline: as §1

[23] = molecular target: Gal3S(b1-4)[Fuc(a1-3)]Glc6S
Outline: as §1

[24] = molecular target: Gal3S4S(b1-4)GlcNAc
Outline: as §1

[25] = molecular target: Glc(b1-6)Glc
Outline: as §1

[26] = molecular target: GlcNAc(a1-4)Gal(b1-4)GlcNAc(b1-3)Gal(b1-4)Glc
Outline: as §1

[27] = molecular target: GlcNAc(b1-3)Gal
Outline: as §1

[28] = molecular target: GlcNAc(b1-3)[GlcNAc(b1-4)][GlcNAc(b1-6)]GlcNAc
Outline: as §1

[29] = molecular target: Man(a1-3)[Man(a1-6)]Man(a1-6)[Man(a1-3)]Man(b1-4)GlcNAc(b1-4)GlcNAc
Outline: as §1

[30] = molecular target: Neu5Ac(a2-3)Gal(b1-3)GlcNAc(b1-2)Man
Outline: as §1

[31] = molecular target: Neu5Ac(a2-3)Gal(b1-3)GlcNAc(b1-3)Gal(b1-3)GlcNAc
Outline: as §1

[32] = molecular target: Neu5Ac(a2-3)Gal(b1-3)GlcNAc(b1-3)GalNAc
Outline: as §1

[33] = molecular target: Neu5Ac(a2-3)Gal(b1-3)GlcNAc(b1-4)Gal(b1-4)Glc
Outline: as §1

[34] = molecular target: Neu5Ac(a2-3)Gal(b1-4)Glc
Outline: as §1

[35] = molecular target: Neu5Ac(a2-3)Gal(b1-4)GlcNAc(b1-2)Man
Outline: as §1

[36] = molecular target: Neu5Ac(a2-3)Gal(b1-4)GlcNAc(b1-6)GalNAc
Outline: as §1

[37] = molecular target: Neu5Ac(a2-6)Gal(b1-4)Glc
Outline: as §1

[38] = molecular target: Neu5Ac(a2-6)Gal(b1-4)GlcNAc(b1-2)Man(a1-6)Man(b1-4)GlcNAc(b1-4)GlcNAc
Outline: as §1

[39] = molecular target: Neu5Ac(a2-6)Gal(b1-4)GlcNAc(b1-2)Man(a1-6)[GlcNAc(b1-2)Man(a1-3)]Man(b1-4)GlcNAc(b1-4)GlcNAc
Outline: as §1

[40] = molecular target: Neu5Ac(a2-6)Gal(b1-4)GlcNAc(b1-3)[Neu5Ac(a2-6)Gal(b1-4)GlcNAc(b1-6)]GalNAc
Outline: as §1

[41] = molecular target: Neu5Ac(a2-8)Neu5Ac(a2-8)Neu5Ac(a2-3)[GalNAc(b1-4)]Gal(b1-4)Glc
Outline: as §1

[42] = molecular target: Neu5Gc(a2-3)Gal(b1-4)[Fuc(a1-3)]GlcNAc
Outline: as §1

[43] = molecular target: Neu5Gc(a2-6)Gal(b1-4)GlcNAc
Outline: as §1

[44] = molecular target: Neu5Gc(a2-8)Neu5Gc(a2-3)Gal(b1-4)GlcNAc
Outline: as §1

B1: GroEL (Clostridium difficile), Q18CT5 (protein)
chain: MAKEIKFSEETRRALEAGVNKLADTVKVTLGPKGRNVILDKKFGSPLITNDGVTIAKEIELEDRFENMGAQLVKEVATKTNDVAGDGTTTATVLAQAIIREGLKNVTAGANPILLRKGIQKAVTVAVEELKNQSRIVETQEAISQVASISAGDEEVGKLIAEAMEIVGKDGVITVEESQTMNTELDAVEGMQFDRGFVSAYMVTDVDKMEAVLNDPYILITDKKISNIQELLPVLEQIVQQGKKLLIIAEDVEGEALSTLVVNKLRGTFDVVAVKAPGFGDRRKEMLQDIAILTGAQVISEELGYDLKEADLSMLGRASSVKVTKESTTIVDGSGDKKAIEDRVTQIKHQVEQTTSDFDREKLMERLAKLAGGVAVVKVGAATEVELKERKLRIEDALNATRAAVEEGIVAGGGTAFVSVIPAIGTLIESLEGEVKLGAQIVKKALEEPLRQIAINAGLEGAVIVQNVVNSEAETGFDALNEKYVNMIEAGIVDPTKVSRSALQNAASIASTFLTTEAAVADLPEKEDAGMPGMGGGMPGMM
- glycan array binding signal (z-score) [1]: -0.541
- glycan array binding signal (z-score) [2]: 3.73
- glycan array binding signal (z-score) [3]: 2.28
- glycan array binding signal (z-score) [4]: 0.143
- glycan array binding signal (z-score) [5]: -0.399
- glycan array binding signal (z-score) [6]: -0.924
- glycan array binding signal (z-score) [7]: 2.58
- glycan array binding signal (z-score) [8]: 0.083
- glycan array binding signal (z-score) [9]: -0.843
- glycan array binding signal (z-score) [10]: 3.31
- glycan array binding signal (z-score) [11]: 0.425
- glycan array binding signal (z-score) [12]: 0.454
- glycan array binding signal (z-score) [13]: 2.79
- glycan array binding signal (z-score) [14]: -1
- glycan array binding signal (z-score) [15]: 0.085
- glycan array binding signal (z-score) [16]: 3.44
- glycan array binding signal (z-score) [17]: 1.02
- glycan array binding signal (z-score) [18]: 2.77
- glycan array binding signal (z-score) [19]: -1.13
- glycan array binding signal (z-score) [20]: -0.517
- glycan array binding signal (z-score) [21]: 2.59
- glycan array binding signal (z-score) [22]: -0.243
- glycan array binding signal (z-score) [23]: 3.51
- glycan array binding signal (z-score) [24]: -0.674
- glycan array binding signal (z-score) [25]: 3.22
- glycan array binding signal (z-score) [26]: 0.659
- glycan array binding signal (z-score) [27]: 0.995
- glycan array binding signal (z-score) [28]: -0.786
- glycan array binding signal (z-score) [29]: 3.99
- glycan array binding signal (z-score) [30]: -0.056
- glycan array binding signal (z-score) [31]: -0.917
- glycan array binding signal (z-score) [32]: 0.139
- glycan array binding signal (z-score) [33]: 2.65
- glycan array binding signal (z-score) [34]: 0.753
- glycan array binding signal (z-score) [35]: 0.243
- glycan array binding signal (z-score) [36]: -0.601
- glycan array binding signal (z-score) [37]: 0.455
- glycan array binding signal (z-score) [38]: -0.426
- glycan array binding signal (z-score) [39]: -0.085
- glycan array binding signal (z-score) [40]: -1.37
- glycan array binding signal (z-score) [41]: -0.254
- glycan array binding signal (z-score) [42]: -0.437
- glycan array binding signal (z-score) [43]: 1.41
- glycan array binding signal (z-score) [44]: -0.482
